Screening data: PubChem, several laboratories
Hits are enriched below; roughly 1.2% of the tested compounds scored in any of these assays.
PKD1 inh: inhibitors of human PKD1 kinase, biochemical, fluorescence polarization; Serine/threonine-protein kinase D1 (Homo sapiens), Q15139; PKD1 kinase fluorescence polarization assay; inhibition, % (test concentration not listed); actives 0.056% (n = 200,000); in the data active = inhibition above about 50%
FAS-TE inh: FAS thioesterase domain inhibitors, primary screen, biochemical, fluorescence intensity, uHTS; Fatty acid synthase (Homo sapiens), P49327; recombinant FAS-TE, OMFH fluorogenic substrate, fluorescence endpoint; inhibition, % at 15 µM; actives 0.67% (n = 360,000);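 active = compounds whose normalised, plate-corrected inhibition of enzyme fluorescence in the single-dose primary screen is 50% or more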;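 note: 0% = DMSO with enzyme and 100% = substrate without enzyme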
SUMO HTRF inh: inhibitors of in vitro SUMOylation cascade, primary screen, biochemical, HTRF, uHTS | actives 0.36% (n = 290,000) | SUMO-conjugating enzyme UBC9 (Homo sapiens), P63279 | inhibition, % at 35 µM | HTRF SUMOylation assay, SAE1/SAE2 + UBC9; in the data active = inhibition above about 50%, passing the limit was not always enough
Redox H2O2 prof: compounds producing H2O2 with reducing agent – biochemical, NIH compound library profiling, artefact control for MLSCN library redox annotation, primary screen. actives 0.03% (n = 200,000). AID 878, 2007. activation, % at 10 µM. DTT-dependent redox cycling H2O2, phenol red/HRP absorbance; 100% = 100 µM peroxide control, 0% = buffer;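 active = activation of at least 50% relative to the plate's high and low controls in the primary single-dose screen; inactive = activation below 50%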;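 note: compound incubated with DTT at 0.8 mM final as the reducing agent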
p97 ATPase inh: inhibitors of human p97 ATPase, primary screen, biochemical; Transitional endoplasmic reticulum ATPase (Homo sapiens), P55072; recombinant p97 ATPase, Kinase-Glo ATP luminescence, 3 h; inhibition, % at 8 µM; actives 0.42% (n = 220,000); AID 1481, 2009; in the data active = inhibition above about 15%;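 note: 0% = DMSO vehicle and 100% = wells lacking enzyme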
Furin inhibitor: human furin inhibitors, primary screen, biochemical, fluorescence intensity; P09958; purified furin, fluorogenic substrate cleavage; inhibition, % at 20 µM or 30 µM; actives 0.061% (n = 220,000); in the data active = inhibition above about 25%
FAS-TE conf: FAS thioesterase domain inhibitors, confirmation, biochemical, fluorescence intensity, single concentration; shares compounds with FAS-TE inh; recombinant FAS-TE, OMFH fluorogenic substrate; inhibition, % at 15 µM; actives 45% (n = 2,300); AID 624325, 2012;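 active = compounds inhibiting the enzyme by at least 50% at 15 µM in any one of the replicates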;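 note: 0% = enzyme with DMSO only and 100% = wells lacking enzyme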
Active calls of the source: *.

Screening CCN1C(=O)[C@H]2[C@@H](c3ccc(-c4ccc(OC)cc4)c(OC)c3)N3CCCC[C@@]3(C(=O)OC)[C@H]2C1=O returned FAS-TE inh 70* and FAS-TE conf 22.
For O=C(CSc1ccccn1)NC1CCCc2c1cnn2-c1ccccc1F (configuration not stated) the results were FAS-TE inh -4.
For CCCCNc1c([N+](=O)[O-])ncn1C the results were FAS-TE inh -4, SUMO HTRF inh 11, p97 ATPase inh 4 and Furin inhibitor -17.
`CSc1ccc(CN2CCC(N3CCC(C(=O)NC4CC4)CC3)CC2)cc1` gave FAS-TE inh -5.
Screening COC(=O)c1cc(C(=O)Nc2nnc(C3CC3)s2)cc([N+](=O)[O-])c1 returned PKD1 inh 6, FAS-TE inh 51*, SUMO HTRF inh -12, Redox H2O2 prof 0, p97 ATPase inh 2, Furin inhibitor -28 and FAS-TE conf 60*.
Screening Cc1[nH]c2ccccc2c1/C=N/NC(=O)c1ccccc1 returned FAS-TE inh 0 and SUMO HTRF inh -9.
For CC(=O)OCCCNc1cc(Sc2ccc(Cl)cc2)c2nonc2c1[N+](=O)[O-] the results were PKD1 inh 10, FAS-TE inh 62*, SUMO HTRF inh 18, Redox H2O2 prof 1, p97 ATPase inh 5, Furin inhibitor -19 and FAS-TE conf 25.
Screening CN(C(=O)COC(=O)c1cc([N+](=O)[O-])ccc1N1CCOCC1)C1CCCCC1 returned FAS-TE inh 89* and FAS-TE conf 93*.
CCCCn1c(CN2CCN(c3ccccc3)CC2)nc2c1c(=O)n(C)c(=O)n2C was read as PKD1 inh -12, FAS-TE inh 50*, SUMO HTRF inh 4, Redox H2O2 prof 0, p97 ATPase inh 0, Furin inhibitor -19 and FAS-TE conf 50*.
For CCn1c(SCC(=O)Nc2ncc(C(F)(F)F)cc2Cl)nnc1-c1cccc(C)c1 the results were PKD1 inh -13, FAS-TE inh 80*, SUMO HTRF inh -5, Redox H2O2 prof 0, p97 ATPase inh -7, Furin inhibitor -12 and FAS-TE conf 81*.
For CC(=O)Nc1ccc(S(=O)(=O)N2CCN=C2SCc2ccc([N+](=O)[O-])cc2)cc1 the results were FAS-TE inh 14 and SUMO HTRF inh 17.
O=C(NN(Cc1ccccc1)Cc1ccccc1)c1ccccc1 was read as FAS-TE inh -1.
For COc1ccc(C(C(=O)NC2CCCC2)N(C(=O)c2snc(-c3ccc(F)cc3)c2N)c2ccc(OC)cc2)cc1 (configuration not stated) the results were PKD1 inh -5, FAS-TE inh 59*, SUMO HTRF inh 5, Redox H2O2 prof 3, p97 ATPase inh 4, Furin inhibitor -6 and FAS-TE conf 27.
`CCc1ccc(NC(=O)C(C)Sc2ccc(S(=O)(=O)N3CCN(C)CC3)cn2)cc1` (configuration not stated) gave FAS-TE inh 4.
Screening O=C(/C=C/c1cccc([N+](=O)[O-])c1)N1CCN(c2ccccc2F)CC1 returned PKD1 inh 0, FAS-TE inh 56*, SUMO HTRF inh 0, Redox H2O2 prof 0, p97 ATPase inh 0, Furin inhibitor -20 and FAS-TE conf 42*.
`Cc1ccc(S(=O)(=O)Oc2ccc(/C=C(/NC(=O)c3ccccc3)C(=O)Nc3ccccc3)cc2)cc1` gave PKD1 inh -2, FAS-TE inh 55*, SUMO HTRF inh 29, Redox H2O2 prof 1, p97 ATPase inh -10, Furin inhibitor 10 and FAS-TE conf 18.
`O=[N+]([O-])c1ccc(-c2nc(NCC3CCCO3)c3ccccc3n2)cc1` (configuration not stated) gave FAS-TE inh 60*, SUMO HTRF inh -1, p97 ATPase inh 0, Furin inhibitor -16 and FAS-TE conf 16.
